Laboratory results as given in PubChem BioAssay (NCATS).
Records with an inconclusive call do not appear. Activity calls are given as the source filed them. Calls follow the shape of the dose curve; as a rule, active = well fitted inhibition curve with a large enough effect; inconclusive = small, poorly fitted or top-dose-only effect; inactive = flat fitted curve, though single readings scatter.

Key:
Test in all cases: qHTS profiling for inhibitors of Plasmodium falciparum proliferation (AID 504749); also: nearly all actives have a fitted effect of over 60% in size
Conditions in all cases: P. falciparum in erythrocytes, SYBR Green DNA, 72 h; series mostly up to 28.7 µM
ATS95 = system: ATS95
Procedure, shortened: (§1)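 Fluorescence of SYBR Green-bound parasite DNA, read at 485/535 nm, served as the growth measure. Infected erythrocytes were cultured with compound 72 h; artemisinin (0.29 uM) and DMSO wells defined the normalization range.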

C2A = system: C2A
Procedure, shortened: as §1

CP217 = system: CP217
Procedure, shortened: as §1

CP237 = system: CP237
Procedure, shortened: as §1

CP238 = system: CP238
Procedure, shortened: as §1

CP250 = system: CP250
Procedure, shortened: as §1

CP252 = system: CP252
Procedure, shortened: as §1

CP256 = system: CP256
Procedure, shortened: as §1

CP262 = system: CP262
Procedure, shortened: as §1

CP265 = system: CP265
Procedure, shortened: as §1

CP266 = system: CP266
Procedure, shortened: as §1

CP268 = system: CP268
Procedure, shortened: as §1

CP269 = system: CP269
Procedure, shortened: as §1

CP325 = system: CP325
Procedure, shortened: as §1

CP329 = system: CP329
Procedure, shortened: as §1

Dd2 = system: Dd2
Procedure, shortened: as §1

ECU = system: ECU
Procedure, shortened: as §1

GB4 = system: GB4
Procedure, shortened: as §1

P93_24 = system: P93_24
Procedure, shortened: as §1

SC27B = system: SC27B
Procedure, shortened: as §1

Measured: Potency

CCCCCCCCCCCCCCCC(=O)OCC(COP(=O)(O)OCC[N+](C)(C)C)OC(=O)CCCCCCCCCCCCCCC (stereo not given)
inactive: all assays above

O=[N+]([O-])O[C@H]1CO[C@H]2[C@@H]1OC[C@H]2O
inactive: all assays above

CC(O)C(N)C(=O)O (stereo not given)
inactive: all assays above

C=C(NCc1ccccc1)c1ccccc1O
inactive: all assays above

CCCC[C@H](O)c1ccccc1
inactive: all assays above

OCCN1CC(O)C(O)C(O)C1CO (stereo not given)
inactive: all assays above

CC(=O)NC1[C@H](O)C[C@@](O)(C(=O)O)O[C@H]1[C@H](O)[C@H](O)CO (stereo not given in full)
inactive: all assays above

Cc1cn([C@H]2CC(F)[C@@H](CO)O2)c(=O)[nH]c1=O (stereo not given in full)
inactive: all assays above

O=C1CC[C@H](C(=O)N[C@@H]2C[C@H]2c2ccccc2)N1
inactive: all assays above

CC(=O)OCC(=O)[C@@]1(O)CCC2C3CCC4=CC(=O)C=CC4(C)C3C(O)C[C@]21C (stereo not given in full)
inactive: all assays above

O=C1NC(=O)C2C3C=CC(C3)C12 (stereo not given)
inactive: all assays above

Cc1cnc(C(=O)O)cn1
inactive: all assays above
